Measured values reported in PubChem BioAssay (Tox21).
Where “and” joins values, the source holds several entries; their conditions need not be identical. Identical values can stand only once. Records with an inconclusive call do not appear. Entries that show only a call come without a potency. More than one record can exist for a structure, and the calls need not agree. Calls of active or inactive are those of the source. Unless noted, the call rests on the fitted dose curve.

Experiments:
[1] = qHTS assay to identify small molecule agonists of the peroxisome proliferator-activated receptor delta (PPARd) signaling pathway - cell viability counter screen (AID 743211; active means well fitted curve in the direction sought with a large enough effect in the repeat runs; an effect the other way counts as inactive or inconclusive; further: nearly all actives have a fitted effect of over 55% in size; further: potency means the concentration at half of the fitted maximal effect)
How it was run: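 In the same wells used for beta-lactamase reporter measurement, cytotoxicity is scored by CellTiter-Glo. HEK293H PPARd-bla cells receive compound for 17 h at 37C following a 5 h settling period.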

[2] = qHTS assay to identify small molecule antagonists of the peroxisome proliferator-activated receptor delta (PPARd) signaling pathway - cell viability counter screen (AID 743213; active means well fitted curve in the direction sought with a large enough effect in the repeat runs; an effect the other way counts as inactive or inconclusive; further: nearly all actives have a fitted effect of over 50% in size; further: potency means the concentration at half of the fitted maximal effect)
How it was run: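 Same-well viability: cells pre-incubated 5 h, dosed with compound plus 300 nM L165041, kept 17 h at 37 C, FRET substrate 2 h RT, then CellTiter-Glo 30 min RT and luminescence.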

[3] = qHTS assay to identify small molecule antagonists of the farnesoid-X-receptor (FXR) signaling pathway - cell viability counter screen (AID 743221; active means well fitted cell-killing curve with a large enough effect in the repeat runs, not every such curve was filed as active; further: nearly all actives have a fitted effect of over 50% in size)
How it was run: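 Here viability was scored by luminescence after CellTiter-Glo addition to wells already read for beta-lactamase. Prior treatment: compound plus CDCA (50 uM final), 16 h, 37 C, HEK 293T FXR-bla cells.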

[4] = qHTS assay to identify small molecule antagonists of the vitamin D receptor (VDR) signaling pathway - cell viability counter screen (AID 743225; active means well fitted curve in the direction sought with a large enough effect in the repeat runs; an effect the other way counts as inactive or inconclusive; further: nearly all actives have a fitted effect of over 50% in size; further: potency means the concentration at half of the fitted maximal effect)
How it was run: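 Compounds were pinned onto VDR-bla HEK 293T cells together with 1-alpha,25-dihydroxyvitamin D3 at 3 nM final. After 16 h at 37C and 5% CO2 plus the reporter readout, cell viability was measured by CellTiter-Glo luminescence (30 min, room temperature).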

[5] = qHTS assay to identify small molecule agonists of the NFkB signaling pathway - cell viability counter screen (AID 1159515); further: nearly all actives have a fitted effect of over 55% in size; further: potency means the concentration at half of the fitted maximal effect
How it was run: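 NFkB-bla ME-180 cells, 2,000/well, were plated overnight at 37 C, 5% CO2, then exposed to compounds in DMSO for 5 hr. After the bla FRET read, CellTiter-Glo was added to the same wells; luminescence was read after 30 min at room temperature.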

[6] = qHTS assay to identify small molecule agonists of the endoplasmic reticulum stress response signaling pathway (AID 1159516; active means well fitted activation curve with a large enough effect in the signal ratio in the repeat runs, not every such curve was filed as active; the % refers to the signal ratio)
How it was run: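 CellSensor ESRE-bla HeLa cells, carrying a beta-lactamase reporter driven by the ER stress response element, were plated overnight and exposed to compounds for 5 hr at 37 C. Reporter activity was read as FRET substrate fluorescence after 2 hr at room temperature.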

[7] = qHTS assay to identify small molecule agonists of the endoplasmic reticulum stress response signaling pathway - cell viability counter screen (AID 1159517); further: series mostly up to about 61 µM; nearly all actives have a fitted effect of over 50% in size
How it was run: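 Cells, HeLa ESRE-bla; density, 1,500/well; dosing, 5 hr at 37 C, 5% CO2; readout, CellTiter-Glo luminescence after 30 min RT.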

[8] = qHTS assay to identify small molecule antagonists of the retinoid-related orphan receptor gamma (ROR-gamma) signaling pathway - cell viability counter screen (AID 1159520; active means well fitted curve in the direction sought with a large enough effect in the repeat runs; an effect the other way counts as inactive or inconclusive; further: nearly all actives have a fitted effect of over 50% in size; further: potency means the concentration at half of the fitted maximal effect)
How it was run: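 Cytotoxicity was read from cellular ATP (CellTiter-Glo luminescence) after 16 hr at 37 C with 1 uM doxycycline induction. The inducer was added 2 hr after compound transfer to Tet-on ROR gamma CHO cells.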

[9] = qHTS assay to identify small molecule agonists of the AP-1 signaling pathway - cell viability counter screen (AID 1159525); further: nearly all actives have a fitted effect of over 55% in size; further: potency means the concentration at half of the fitted maximal effect
How it was run: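 Luminescent ATP readout (Cell Titer Glo, 30 min RT), normalised to DMSO and tetra n-octyl ammonium bromide controls. Cells were ME-180 AP-1-bla in 0.5% dialyzed FBS Opti-MEM, with a 5 h, 37 °C compound exposure.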

[10] = qHTS assay to identify small molecule agonists of the AP-1 signaling pathway (AID 1159526); further: potency means the concentration at half of the fitted maximal effect
[11] = molecular target: Retinoic acid receptor RXR-alpha (Homo sapiens) (UniProt P19793); assay: qHTS assay to identify small molecule agonists of the RXR signaling pathway (AID 1159527); further: nearly all actives have a fitted effect of over 35% in size
How it was run: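 Using 9-cis retinoic acid as the reference agonist, chemicals were tested in HEK 293T cells […] for 16 hr; substrate loading lasted 2 hr at room temperature.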

[12] = molecular target: Vitamin D3 receptor (Homo sapiens) (UniProt P11473); assay: qHTS assay to identify small molecule agonists of the vitamin D receptor (VDR) signaling pathway (AID 743222)
How it was run: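 VDR-bla cells were plated 4 h at 37C/5% CO2, then exposed to compounds in DMSO for 16 h. After LiveBLAzer B/G FRET substrate addition and 2 h at room temperature, beta-lactamase reporter fluorescence was read.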

[13] = molecular target: Vitamin D3 receptor (Homo sapiens) (UniProt P11473); assay: qHTS assay to identify small molecule antagonists of the vitamin D receptor (VDR) signaling pathway (AID 743223; active means well fitted inhibition curve with a large enough effect in the signal ratio in the repeat runs, not every such curve was filed as active; the % refers to the signal ratio; further: potency means the concentration at half of the fitted maximal effect)
How it was run: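 Inhibition of agonist-driven VDR signalling is scored in VDR-bla cells: 3 nM final 1alpha,25-dihydroxyvitamin D3 plus compound, 16 h at 37C, then beta-lactamase detection by FRET substrate fluorescence after 2 h.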

[14] = molecular target: Nuclear receptor ROR-gamma (Homo sapiens) (UniProt P51449); assay: qHTS assay to identify small molecule antagonists of the retinoid-related orphan receptor gamma (ROR-gamma) signaling pathway (AID 1159521; active means well fitted curve in the direction sought with a large enough effect in the repeat runs; an effect the other way counts as inactive or inconclusive; further: nearly all actives have a fitted effect of over 50% in size; further: potency means the concentration at half of the fitted maximal effect)
How it was run: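 Test compounds were applied to Tet-on RORγ CHO cells 2 h ahead of doxycycline hyclate (1 uM final). Luciferase reporter activity was quantified by luminescence after 16 h at 37 C and 5% CO2.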

[15] = qHTS assay to identify small molecule agonists of the farnesoid-X-receptor (FXR) signaling pathway - cell viability counter screen (AID 743218; active means well fitted curve in the direction sought with a large enough effect in the repeat runs; an effect the other way counts as inactive or inconclusive; further: nearly all actives have a fitted effect of over 45% in size)
How it was run: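 FXR-UAS-bla HEK 293T cells, plated 5 h at 37 C, were exposed to compounds for 16 h at 37 C. CellTiter-Glo was then added to the same wells as the bla readout; luminescence read after 30 min at room temperature.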

[16] = qHTS assay to identify small molecule agonists of the vitamin D receptor (VDR) signaling pathway - cell viability counter screen (AID 743224; active means well fitted curve in the direction sought with a large enough effect in the repeat runs; an effect the other way counts as inactive or inconclusive)
How it was run: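 VDR-bla cells were preincubated 4 h at 37C/5% CO2, then exposed to compounds for 16 h. After the 2 h room-temperature bla FRET read, CellTiter-Glo was added to the same wells and luminescence read after 30 min.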

[17] = molecular target: Peroxisome proliferator-activated receptor delta (Homo sapiens) (UniProt Q03181); assay: qHTS assay to identify small molecule antagonists of the peroxisome proliferator-activated receptor delta (PPARd) signaling pathway (AID 743215; active means well fitted inhibition curve with a large enough effect in the signal ratio in the repeat runs, not every such curve was filed as active; the % refers to the signal ratio;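 further: cells stimulated with agonist L165041 at 300 nM final during compound exposure; series mostly up to about 62 µM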)
How it was run: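 PPARd UAS-bla HEK293H cells were pre-incubated 5 h at 37 C, then given test compounds in DMSO plus agonist L165041 (300 nM final). After 17 h at 37 C, beta-lactamase FRET substrate was added; fluorescence read after 2 h at room temperature.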

[18] = molecular target: Bile acid receptor (Homo sapiens) (UniProt Q96RI1); assay: qHTS assay to identify small molecule antagonists of the farnesoid-X-receptor (FXR) signaling pathway (AID 743217; active means well fitted inhibition curve with a large enough effect in the signal ratio in the repeat runs, not every such curve was filed as active; the % refers to the signal ratio)
How it was run: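 FXR-UAS-bla HEK 293T cells pre-incubated 5 h at 37 °C, then exposed to compounds with chenodeoxycholic acid (50 uM final) for 16 h at 37 °C. Beta-lactamase reporter read by LiveBLAzer B/G FRET substrate fluorescence after 2 h at room temperature.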

[19] = molecular target: Bile acid receptor (Homo sapiens) (UniProt Q96RI1); assay: qHTS assay to identify small molecule agonists of the farnesoid-X-receptor (FXR) signaling pathway (AID 743220; active means well fitted activation curve with a large enough effect in the signal ratio in the repeat runs, not every such curve was filed as active; the % refers to the signal ratio)
How it was run: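 Beta-lactamase reporter under UAS control in GeneBLAzer FXR HEK 293T cells (5000/well) measured with LiveBLAzer FRET substrate after 2 h at room temperature. Compound exposure lasted 16 h at 37C.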

Sequence of Retinoic acid receptor RXR-alpha (Homo sapiens) (P19793 whole entry, looked up): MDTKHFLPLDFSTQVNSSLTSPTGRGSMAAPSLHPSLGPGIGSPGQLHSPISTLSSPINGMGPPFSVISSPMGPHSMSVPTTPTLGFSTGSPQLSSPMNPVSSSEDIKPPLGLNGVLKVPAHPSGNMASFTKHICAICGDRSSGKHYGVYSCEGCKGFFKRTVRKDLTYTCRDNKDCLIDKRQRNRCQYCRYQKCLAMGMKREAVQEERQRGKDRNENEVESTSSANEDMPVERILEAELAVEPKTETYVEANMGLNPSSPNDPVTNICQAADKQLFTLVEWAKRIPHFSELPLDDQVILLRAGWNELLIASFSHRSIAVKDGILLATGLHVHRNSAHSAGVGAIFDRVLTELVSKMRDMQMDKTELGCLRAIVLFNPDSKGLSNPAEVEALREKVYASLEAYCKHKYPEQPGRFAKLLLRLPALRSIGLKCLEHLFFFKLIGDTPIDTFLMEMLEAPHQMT
Sequence of Bile acid receptor (Homo sapiens) (Q96RI1 whole entry, looked up): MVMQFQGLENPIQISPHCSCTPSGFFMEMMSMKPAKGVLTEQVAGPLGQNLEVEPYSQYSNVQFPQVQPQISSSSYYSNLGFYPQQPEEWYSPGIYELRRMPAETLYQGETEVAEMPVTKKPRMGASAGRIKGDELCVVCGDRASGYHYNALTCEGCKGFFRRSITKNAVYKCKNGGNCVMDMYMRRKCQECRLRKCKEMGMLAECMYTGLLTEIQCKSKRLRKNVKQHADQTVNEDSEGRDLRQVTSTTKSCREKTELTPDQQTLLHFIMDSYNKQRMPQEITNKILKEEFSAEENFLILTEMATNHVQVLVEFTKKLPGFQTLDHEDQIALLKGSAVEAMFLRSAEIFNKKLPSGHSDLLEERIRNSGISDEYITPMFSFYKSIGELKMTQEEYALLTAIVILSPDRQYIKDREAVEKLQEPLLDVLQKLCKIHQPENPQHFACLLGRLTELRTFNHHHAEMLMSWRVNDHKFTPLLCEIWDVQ
Sequence of Vitamin D3 receptor (Homo sapiens) (P11473 whole entry, looked up): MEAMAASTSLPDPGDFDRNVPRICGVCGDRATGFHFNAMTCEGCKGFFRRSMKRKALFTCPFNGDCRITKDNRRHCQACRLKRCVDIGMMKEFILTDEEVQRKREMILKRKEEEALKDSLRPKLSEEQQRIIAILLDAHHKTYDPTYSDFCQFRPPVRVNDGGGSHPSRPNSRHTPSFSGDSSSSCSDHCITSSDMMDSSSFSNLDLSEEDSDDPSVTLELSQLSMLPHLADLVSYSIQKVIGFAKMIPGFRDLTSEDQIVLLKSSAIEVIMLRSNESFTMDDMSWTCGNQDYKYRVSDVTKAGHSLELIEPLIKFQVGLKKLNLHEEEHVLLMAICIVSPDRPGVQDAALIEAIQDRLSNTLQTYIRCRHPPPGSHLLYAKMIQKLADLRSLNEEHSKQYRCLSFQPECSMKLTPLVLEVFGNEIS
Sequence of Peroxisome proliferator-activated receptor delta (Homo sapiens) (Q03181 whole entry, looked up): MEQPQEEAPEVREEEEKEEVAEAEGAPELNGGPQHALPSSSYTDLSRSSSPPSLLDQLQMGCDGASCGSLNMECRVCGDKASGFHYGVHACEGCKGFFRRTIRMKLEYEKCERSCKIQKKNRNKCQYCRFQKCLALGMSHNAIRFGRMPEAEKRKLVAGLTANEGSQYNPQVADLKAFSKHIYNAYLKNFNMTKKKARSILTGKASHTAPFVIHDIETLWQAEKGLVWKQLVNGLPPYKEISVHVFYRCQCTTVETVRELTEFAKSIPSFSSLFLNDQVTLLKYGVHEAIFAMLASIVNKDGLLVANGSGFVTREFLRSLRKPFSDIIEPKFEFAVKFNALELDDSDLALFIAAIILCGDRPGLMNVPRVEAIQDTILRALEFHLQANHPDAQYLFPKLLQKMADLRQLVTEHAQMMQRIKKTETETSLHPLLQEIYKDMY

Structure (SMILES) | Potency [1] | Potency [2] | Potency [3] | Potency [4] | Potency [5] | outcome [6] | Potency [7] | Potency [8] | Potency [9] | Potency [10] | Potency [11] | outcome [12] | Potency [13] | Potency [14] | Potency [15] | Potency [16] | outcome [17] | Potency [18] | outcome [19]
O=S(=O)(O)O | inactive | inactive | inactive | inactive | inactive | inactive | inactive | inactive | inactive | inactive | inactive |  |  |  |  |  |  |  | 
Cc1cc(-c2ccc(N)c(C)c2)ccc1N | inactive | inactive | inactive | inactive | inactive | inactive | inactive | inactive | inactive | inactive | inactive | inactive | inactive | inactive |  |  |  |  | 
Nc1ccc(-c2ccc(N)c(Cl)c2)cc1Cl | inactive | inactive | inactive | inactive | inactive |  | inactive | inactive and 48.6 µM (active) | inactive | inactive | inactive | inactive | inactive | 68.6 µM (active) | inactive | inactive |  |  | 
CCC[N+]1(C)CCCCC1 | inactive | inactive | inactive | inactive | inactive | inactive | inactive | inactive | inactive | inactive | inactive |  |  | inactive |  | inactive |  |  | 
CCCC[n+]1ccccc1C | inactive | inactive | inactive | inactive | inactive | inactive | inactive | inactive | inactive | inactive | inactive |  |  | inactive |  | inactive |  |  | 
CCCCCCCCCCCCn1cc[n+](C)c1 |  |  |  |  | 34.8 µM (active) and inactive | inactive |  |  | 49.4 µM (active) and inactive | inactive and 43.4 µM (active) | inactive |  | 55 µM (active) |  |  |  |  |  | 
CCCCCCCCn1cc[n+](C)c1 | inactive | inactive | inactive |  | inactive | inactive | inactive | inactive | inactive | inactive |  | inactive | inactive |  |  |  |  |  | 
CCC(=O)C(CC(C)N(C)C)(c1ccccc1)c1ccccc1 (stereo unspecified) |  | inactive and 37.4 µM (active) | inactive |  | 43.8 µM (active) and inactive | inactive | inactive | inactive | inactive | inactive |  |  |  | 48.8 µM (active) |  |  | inactive | inactive | inactive
CCCC[n+]1ccc(C)cc1 | inactive and 48.7 µM (active) | inactive and 43.4 µM (active) | inactive | inactive and 48.7 µM (active) | inactive | inactive | inactive | inactive and 60.8 µM (active) | inactive and 48.7 µM (active) | 13.8 µM (active) and inactive | inactive |  |  |  |  |  |  |  | 
